In the supplement of paper PMC10849652:
About 7,900 targets were measured; listed, in parts, are those with a hit and a random draw of the rest. About 0.6% of all pairs of compound and target were hits.

Experiments:
Test in all cases: log2 fold change, soluble protein after heating vs DMSO (PISA); higher = thermal stabilisation; K562 cells, 10 uM, 30 min; active = over 0.2 and 3.5 SD of the protein, either way, in both replicates (recomputed)
[1] = compound: COC1=CC=C(C=C1)CN2C=CC3=C2C=C(C=C3)C(=O)NO
How it was run: (§1)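 K562 cells at 2×10^6 cells/mL were given 10 μM compound for 30 min. Aliquots then went through 3 min of heating across 48°C-58°C, were pooled, and were extracted in PBS with 0.5% NP-40 at 4°C, and the supernatant after 21,000xg for 90 min was quantified by TMTpro 16plex LC-MS/MS with channel sums equalised. Thermal stability relative to control samples, from duplicates, is given as log2 fold change.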

filanesib = compound: CON(C)C(=O)N1N=C(c2cc(F)ccc2F)S[C@@]1(CCCN)c1ccccc1 [filanesib]
How it was run: as §1

zotarolimus = compound: CO[C@H]1C[C@@H]2CC[C@@H](C)[C@@](O)(O2)C(=O)C(=O)N2CCCC[C@H]2C(=O)O[C@H]([C@H](C)C[C@@H]2CC[C@H](n3cnnn3)[C@H](OC)C2)CC(=O)[C@H](C)/C=C(\C)[C@@H](O)[C@@H](OC)C(=O)[C@H](C)C[C@H](C)/C=C/C=C/C=C/1C [zotarolimus]
How it was run: as §1

idasanutlin = compound: COc1cc(C(=O)O)ccc1NC(=O)[C@@H]1N[C@@H](CC(C)(C)C)[C@](C#N)(c2ccc(Cl)cc2F)[C@H]1c1cccc(Cl)c1F [idasanutlin]
How it was run: as §1

alisertib = compound: COc1cc(Nc2ncc3c(n2)-c2ccc(Cl)cc2C(c2c(F)cccc2OC)=NC3)ccc1C(=O)O [alisertib]
How it was run: as §1

[2] = compound: COc1cc2nc(-c3cc(F)ccc3O)nc(N[C@@H]3CNC[C@H]3C(C)(C)O)c2cc1OC
How it was run: as §1

gefitinib = compound: COc1cc2ncnc(Nc3ccc(F)c(Cl)c3)c2cc1OCCCN1CCOCC1 [gefitinib]
How it was run: as §1

[3] = compound: COc1cccc2cc(-c3nc([C@H]4CC[C@H](C(=O)O)CC4)n4ncnc(N)c34)[nH]c12
How it was run: as §1

lapatinib = compound: CS(=O)(=O)CCNCc1ccc(-c2ccc3ncnc(Nc4ccc(OCc5cccc(F)c5)c(Cl)c4)c3c2)o1 [lapatinib]
How it was run: as §1

pictilisib = compound: CS(=O)(=O)N1CCN(Cc2cc3nc(-c4cccc5[nH]ncc45)nc(N4CCOCC4)c3s2)CC1 [pictilisib]
How it was run: as §1

[4] = compound: CS(=O)(=O)c1ccc(-c2cnc(N)c(C(=O)Nc3ccccc3)n2)cc1
How it was run: as §1

crizotinib = compound: C[C@@H](Oc1cc(-c2cnn(C3CCNCC3)c2)cnc1N)c1c(Cl)ccc(F)c1Cl [crizotinib]
How it was run: as §1

[5] = compound: C[C@@H]1COCCN1C2=NC(=NC(=C2)C3(CC3)S(=O)(=O)C)C4=C5C=CNC5=CC=C4
How it was run: as §1

[6] = compound: C[C@H](C1=CC=C(C=C1)C(=O)NC2=C3C=CNC3=NC=C2)N
How it was run: as §1

duvelisib = compound: C[C@H](Nc1ncnc2nc[nH]c12)c1cc2cccc(Cl)c2c(=O)n1-c1ccccc1 [duvelisib]
How it was run: as §1

gandotinib = compound: Cc1cc(Nc2cc(CN3CCOCC3)c3nc(C)c(Cc4ccc(Cl)cc4F)n3n2)n[nH]1 [gandotinib]
How it was run: as §1

tozasertib = compound: Cc1cc(Nc2cc(N3CCN(C)CC3)nc(Sc3ccc(NC(=O)C4CC4)cc3)n2)n[nH]1 [tozasertib]
How it was run: as §1

[7] = compound: Cc1cc(SCc2sc(-c3ccc(C(F)(F)F)cc3)nc2C)ccc1OCC(=O)O
How it was run: as §1

doramapimod = compound: Cc1ccc(-n2nc(C(C)(C)C)cc2NC(=O)Nc2ccc(OCCN3CCOCC3)c3ccccc23)cc1 [doramapimod]
How it was run: as §1

ispinesib = compound: Cc1ccc(C(=O)N(CCCN)[C@@H](c2nc3cc(Cl)ccc3c(=O)n2Cc2ccccc2)C(C)C)cc1 [ispinesib]
How it was run: as §1

Measured: log2 fold change

MAPKAPK5 (UniProt Q8IW41)
UniProt Q8IW41, sequence (Q8IW41 whole entry, looked up): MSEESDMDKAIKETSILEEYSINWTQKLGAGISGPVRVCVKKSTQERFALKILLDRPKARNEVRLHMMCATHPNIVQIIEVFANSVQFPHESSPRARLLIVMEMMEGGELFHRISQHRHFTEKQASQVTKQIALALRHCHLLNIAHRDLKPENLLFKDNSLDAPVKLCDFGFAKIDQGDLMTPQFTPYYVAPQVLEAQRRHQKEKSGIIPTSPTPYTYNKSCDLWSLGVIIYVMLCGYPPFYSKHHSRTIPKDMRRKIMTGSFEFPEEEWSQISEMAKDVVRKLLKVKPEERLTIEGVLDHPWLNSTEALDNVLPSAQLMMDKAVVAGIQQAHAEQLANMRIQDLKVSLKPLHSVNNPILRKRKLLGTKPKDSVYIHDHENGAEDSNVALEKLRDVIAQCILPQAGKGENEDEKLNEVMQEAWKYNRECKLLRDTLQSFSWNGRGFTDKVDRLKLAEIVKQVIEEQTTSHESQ
inactive: [1] -0.011 | filanesib -0.133 | zotarolimus 0.009 | idasanutlin -0.017 | alisertib -0.084 | [2] 0.269 | gefitinib 0 | [3] -0.038 | lapatinib 0.078 | pictilisib 0.134 | [4] 0.012 | crizotinib -0.046 | [5] 0.027 | [6] 0.069 | duvelisib 0.056 | gandotinib 0.297 | tozasertib -0.042 | [7] -0.013 | doramapimod 0.141 | ispinesib -0.017

LARP4 isoform 4 (UniProt Q71RC2)
UniProt Q71RC2, sequence (Q71RC2 whole entry, looked up): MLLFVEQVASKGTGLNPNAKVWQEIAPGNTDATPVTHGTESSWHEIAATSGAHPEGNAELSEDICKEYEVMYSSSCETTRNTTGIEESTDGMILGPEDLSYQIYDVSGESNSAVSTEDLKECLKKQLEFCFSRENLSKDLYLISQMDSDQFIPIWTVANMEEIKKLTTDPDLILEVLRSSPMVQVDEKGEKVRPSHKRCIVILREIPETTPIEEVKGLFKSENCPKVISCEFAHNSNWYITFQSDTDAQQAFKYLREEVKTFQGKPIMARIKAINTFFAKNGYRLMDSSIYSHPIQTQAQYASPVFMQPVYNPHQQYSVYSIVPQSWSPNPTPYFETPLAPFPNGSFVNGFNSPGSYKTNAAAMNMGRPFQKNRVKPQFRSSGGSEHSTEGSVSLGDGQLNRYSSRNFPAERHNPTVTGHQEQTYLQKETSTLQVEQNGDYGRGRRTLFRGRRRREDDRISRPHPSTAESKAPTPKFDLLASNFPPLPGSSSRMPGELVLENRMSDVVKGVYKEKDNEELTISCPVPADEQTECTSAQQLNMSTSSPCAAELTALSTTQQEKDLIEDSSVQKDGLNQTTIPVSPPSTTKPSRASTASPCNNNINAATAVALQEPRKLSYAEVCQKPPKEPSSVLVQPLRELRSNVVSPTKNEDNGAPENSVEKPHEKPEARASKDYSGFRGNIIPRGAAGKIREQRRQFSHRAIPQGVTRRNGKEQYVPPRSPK
inactive: [1] 0.005 | filanesib 0.111 | zotarolimus -0.007 | idasanutlin 0.071 | alisertib -0.045 | [2] -0.159 | gefitinib 0.01 | [3] -0.125 | lapatinib 0.054 | pictilisib -0.068 | [4] -0.027 | crizotinib -0.098 | [6] 0.177 | duvelisib -0.075 | gandotinib 0 | tozasertib 0.017 | [7] 0.06 | doramapimod 0.104 | ispinesib -0.237
active: [5] -0.308

MAPKAPK3 (UniProt Q16644)
UniProt Q16644, sequence (Q16644 whole entry, looked up): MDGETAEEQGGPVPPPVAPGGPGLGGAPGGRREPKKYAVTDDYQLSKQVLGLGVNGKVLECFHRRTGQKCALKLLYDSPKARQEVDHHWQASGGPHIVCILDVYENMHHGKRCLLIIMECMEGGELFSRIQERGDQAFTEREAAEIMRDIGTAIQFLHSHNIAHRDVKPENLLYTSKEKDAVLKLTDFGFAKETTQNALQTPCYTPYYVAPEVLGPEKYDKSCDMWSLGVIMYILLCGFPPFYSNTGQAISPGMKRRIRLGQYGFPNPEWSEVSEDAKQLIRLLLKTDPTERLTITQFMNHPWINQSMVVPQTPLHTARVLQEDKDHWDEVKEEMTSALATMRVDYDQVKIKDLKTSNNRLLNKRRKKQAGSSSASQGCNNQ
inactive: [1] -0.146 | filanesib 0 | zotarolimus -0.034 | idasanutlin -0.088 | alisertib 0.018 | [2] 0.037 | gefitinib 0.27 | [3] 0.01 | lapatinib -0.065 | pictilisib 0.039 | [4] -0.033 | crizotinib -0.078 | [5] 0.048 | [6] 0.115 | duvelisib 0.015 | gandotinib -0.043 | tozasertib 0.014 | [7] -0.021 | doramapimod 0.314 | ispinesib -0.111

MAGOHB (UniProt Q96A72)
UniProt Q96A72, sequence (Q96A72 whole entry, looked up): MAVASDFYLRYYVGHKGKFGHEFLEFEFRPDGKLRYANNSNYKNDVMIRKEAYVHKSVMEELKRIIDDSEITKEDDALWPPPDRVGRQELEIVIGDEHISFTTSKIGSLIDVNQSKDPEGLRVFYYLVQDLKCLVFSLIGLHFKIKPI
inactive: [1] -0.012 | filanesib 0.018 | zotarolimus 0.054 | idasanutlin -0.027 | alisertib 0.011 | [2] 0.144 | gefitinib 0 | [3] 0.024 | lapatinib -0.018 | pictilisib 0.005 | [4] 0.005 | [5] 0.013 | [6] -0.131 | duvelisib 0.039 | gandotinib 0.084 | tozasertib 0.141 | [7] 0.05 | doramapimod -0.016 | ispinesib 0.076
active: crizotinib 0.324

MCUR1 (UniProt Q96AQ8)
UniProt Q96AQ8, sequence (Q96AQ8 whole entry, looked up): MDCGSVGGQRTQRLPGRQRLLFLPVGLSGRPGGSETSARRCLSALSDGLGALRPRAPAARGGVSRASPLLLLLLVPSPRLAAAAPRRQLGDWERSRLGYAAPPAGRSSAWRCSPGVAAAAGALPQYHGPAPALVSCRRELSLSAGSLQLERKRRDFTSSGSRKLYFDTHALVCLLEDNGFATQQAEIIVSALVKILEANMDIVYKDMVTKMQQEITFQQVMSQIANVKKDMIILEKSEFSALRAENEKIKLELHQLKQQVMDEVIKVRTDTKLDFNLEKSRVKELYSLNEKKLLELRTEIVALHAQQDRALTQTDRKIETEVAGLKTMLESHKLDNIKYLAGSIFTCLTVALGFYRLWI
inactive: [1] -0.042 | filanesib 0.019 | zotarolimus -0.002 | idasanutlin -0.13 | alisertib 0.009 | [2] 0.181 | gefitinib 0.009 | [3] 0.052 | lapatinib -0.009 | pictilisib 0.087 | [4] 0.041 | crizotinib 0.082 | [5] 0.1 | [6] 0.044 | duvelisib 0.06 | gandotinib -0.021 | tozasertib 0.043 | [7] -0.017 | doramapimod -0.002 | ispinesib 0.255

MAP2K3 isoform 3 (UniProt P46734)
UniProt P46734, sequence (P46734 whole entry, looked up): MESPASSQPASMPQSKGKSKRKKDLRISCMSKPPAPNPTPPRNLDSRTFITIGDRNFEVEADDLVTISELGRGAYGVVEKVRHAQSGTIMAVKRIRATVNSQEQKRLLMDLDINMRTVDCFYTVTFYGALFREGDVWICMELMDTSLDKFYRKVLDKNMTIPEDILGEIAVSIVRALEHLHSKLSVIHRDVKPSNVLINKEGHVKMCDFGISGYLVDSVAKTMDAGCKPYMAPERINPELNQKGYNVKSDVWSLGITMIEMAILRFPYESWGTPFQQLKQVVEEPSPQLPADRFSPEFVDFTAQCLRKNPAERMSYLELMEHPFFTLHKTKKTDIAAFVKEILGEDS
inactive: [1] 0.076 | filanesib 0.01 | zotarolimus -0.018 | idasanutlin -0.019 | alisertib 0.152 | [2] 0.166 | gefitinib -0.086 | [3] -0.022 | lapatinib -0.079 | pictilisib 0.07 | [4] 0.054 | crizotinib -0.049 | [5] -0.068 | [6] 0.043 | duvelisib 0.091 | gandotinib -0.001 | tozasertib 0.005 | [7] -0.007 | doramapimod 0.012 | ispinesib -0.02

MDN1 (UniProt Q9NU22)
inactive: [1] 0.066 | filanesib -0.095 | zotarolimus -0.002 | idasanutlin -0.058 | alisertib -0.056 | [2] -0.031 | gefitinib -0.003 | [3] 0.022 | lapatinib -0.005 | pictilisib 0.001 | [4] -0.072 | crizotinib -0.135 | [5] 0.094 | [6] 0.002 | duvelisib 0.024 | gandotinib -0.156 | tozasertib -0.052 | [7] 0.063 | doramapimod -0.005 | ispinesib -0.117

KEL (UniProt P23276)
UniProt P23276, sequence (P23276 whole entry, looked up): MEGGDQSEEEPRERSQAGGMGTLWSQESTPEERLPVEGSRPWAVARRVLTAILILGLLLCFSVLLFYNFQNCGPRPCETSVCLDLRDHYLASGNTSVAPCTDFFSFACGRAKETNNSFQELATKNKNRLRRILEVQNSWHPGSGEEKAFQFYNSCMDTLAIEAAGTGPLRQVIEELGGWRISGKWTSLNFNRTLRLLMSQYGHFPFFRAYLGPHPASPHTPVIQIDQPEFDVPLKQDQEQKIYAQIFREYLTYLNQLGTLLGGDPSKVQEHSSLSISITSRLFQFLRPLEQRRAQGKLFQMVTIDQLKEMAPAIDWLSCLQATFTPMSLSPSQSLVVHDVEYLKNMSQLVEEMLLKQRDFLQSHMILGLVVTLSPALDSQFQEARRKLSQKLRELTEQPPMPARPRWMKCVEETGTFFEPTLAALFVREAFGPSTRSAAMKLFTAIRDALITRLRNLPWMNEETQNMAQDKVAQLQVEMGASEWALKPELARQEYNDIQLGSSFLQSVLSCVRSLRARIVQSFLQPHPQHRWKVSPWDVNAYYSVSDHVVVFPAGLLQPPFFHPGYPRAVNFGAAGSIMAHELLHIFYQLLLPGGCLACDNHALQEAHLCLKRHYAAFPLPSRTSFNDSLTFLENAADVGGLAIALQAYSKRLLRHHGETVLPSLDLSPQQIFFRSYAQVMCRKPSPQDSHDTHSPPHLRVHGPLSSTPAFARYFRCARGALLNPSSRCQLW
inactive: [1] -0.042 | filanesib 0.034 | zotarolimus -0.043 | idasanutlin 0.055 | alisertib 0.177 | [2] -0.015 | gefitinib 0.07 | [3] 0.176 | lapatinib -0.078 | pictilisib 0.194 | [4] 0.002 | crizotinib 0.084 | [5] -0.048 | [6] -0.07 | duvelisib 0.015 | gandotinib -0.341 | tozasertib -0.01 | [7] 0.019 | doramapimod 0.028 | ispinesib 0.047

MICU1 isoform 3 (UniProt Q9BPX6)
UniProt Q9BPX6, sequence (Q9BPX6 whole entry, looked up): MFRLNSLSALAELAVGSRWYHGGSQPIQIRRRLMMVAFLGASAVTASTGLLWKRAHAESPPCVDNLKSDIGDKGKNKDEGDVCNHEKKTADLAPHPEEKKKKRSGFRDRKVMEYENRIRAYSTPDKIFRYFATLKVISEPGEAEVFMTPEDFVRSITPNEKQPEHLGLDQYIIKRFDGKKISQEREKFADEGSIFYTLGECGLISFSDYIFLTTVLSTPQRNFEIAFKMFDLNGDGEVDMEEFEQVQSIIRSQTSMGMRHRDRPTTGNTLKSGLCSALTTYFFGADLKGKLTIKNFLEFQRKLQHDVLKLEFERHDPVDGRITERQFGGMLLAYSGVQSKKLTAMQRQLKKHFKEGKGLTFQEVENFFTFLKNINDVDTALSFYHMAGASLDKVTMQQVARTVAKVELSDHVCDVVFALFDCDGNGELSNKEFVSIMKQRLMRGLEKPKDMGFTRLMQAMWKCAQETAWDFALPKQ
inactive: [1] -0.047 | filanesib -0.031 | zotarolimus -0.034 | idasanutlin 0.05 | alisertib -0.011 | gefitinib 0.02 | [3] -0.056 | lapatinib 0.019 | pictilisib -0.038 | [4] -0.024 | crizotinib -0.207 | [5] -0.101 | [6] 0.023 | duvelisib -0.04 | gandotinib -0.128 | tozasertib -0.102 | [7] 0.021 | doramapimod -0.011
active: [2] -0.278 | ispinesib -0.458

MIEF1 (UniProt L0R8F8)
inactive: [1] 0.104 | filanesib -0.072 | zotarolimus 0.023 | idasanutlin -0.063 | alisertib -0.084 | [2] -0.148 | gefitinib -0.005 | [3] 0 | lapatinib 0.135 | pictilisib 0.033 | [4] -0.023 | crizotinib 0.068 | [5] -0.067 | [6] -0.065 | duvelisib 0.151 | gandotinib -0.062 | tozasertib 0.023 | [7] -0.025 | doramapimod -0.04 | ispinesib -0.03

MAP2K2 (UniProt P36507)
UniProt P36507, sequence (P36507 whole entry, looked up): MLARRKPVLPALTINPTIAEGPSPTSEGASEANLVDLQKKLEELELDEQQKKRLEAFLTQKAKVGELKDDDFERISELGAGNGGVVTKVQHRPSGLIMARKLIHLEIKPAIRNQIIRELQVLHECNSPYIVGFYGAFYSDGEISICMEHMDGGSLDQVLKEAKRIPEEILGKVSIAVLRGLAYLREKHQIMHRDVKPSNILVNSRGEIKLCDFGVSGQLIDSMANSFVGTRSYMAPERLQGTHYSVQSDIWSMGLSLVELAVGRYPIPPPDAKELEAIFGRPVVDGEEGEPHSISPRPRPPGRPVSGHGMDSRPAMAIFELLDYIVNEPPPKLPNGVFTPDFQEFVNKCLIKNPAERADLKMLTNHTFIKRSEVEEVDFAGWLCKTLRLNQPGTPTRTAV
inactive: [1] -0.014 | filanesib -0.061 | zotarolimus 0.018 | idasanutlin 0 | alisertib -0.103 | [2] -0.011 | gefitinib -0.011 | [3] 0.007 | lapatinib -0.069 | pictilisib -0.023 | [4] 0.013 | crizotinib -0.055 | [5] 0.069 | [6] -0.052 | duvelisib 0.02 | gandotinib -0.069 | tozasertib -0.041 | [7] -0.01 | doramapimod -0.038 | ispinesib -0.058

ILF2 (UniProt Q12905)
inactive: [1] 0.086 | filanesib 0.101 | zotarolimus -0.024 | idasanutlin 0.084 | alisertib -0.146 | [2] 0.068 | gefitinib -0.045 | [3] -0.08 | lapatinib 0.101 | pictilisib -0.035 | [4] -0.168 | crizotinib -0.164 | [5] -0.153 | [6] 0.206 | duvelisib -0.126 | gandotinib 0.07 | tozasertib -0.024 | [7] 0.022 | doramapimod 0.063 | ispinesib 0.038

LRBA (UniProt P50851)
inactive: [1] -0.004 | filanesib -0.06 | zotarolimus 0.002 | idasanutlin -0.113 | alisertib -0.017 | [2] 0.029 | gefitinib -0.008 | [3] 0.031 | lapatinib 0.009 | pictilisib -0.015 | [4] 0.018 | crizotinib -0.054 | [5] 0.037 | [6] -0.005 | duvelisib 0.012 | gandotinib -0.094 | tozasertib -0.006 | [7] 0.011 | doramapimod 0.012 | ispinesib -0.078

IRF2BPL (UniProt Q9H1B7)
UniProt Q9H1B7, sequence (Q9H1B7 whole entry, looked up): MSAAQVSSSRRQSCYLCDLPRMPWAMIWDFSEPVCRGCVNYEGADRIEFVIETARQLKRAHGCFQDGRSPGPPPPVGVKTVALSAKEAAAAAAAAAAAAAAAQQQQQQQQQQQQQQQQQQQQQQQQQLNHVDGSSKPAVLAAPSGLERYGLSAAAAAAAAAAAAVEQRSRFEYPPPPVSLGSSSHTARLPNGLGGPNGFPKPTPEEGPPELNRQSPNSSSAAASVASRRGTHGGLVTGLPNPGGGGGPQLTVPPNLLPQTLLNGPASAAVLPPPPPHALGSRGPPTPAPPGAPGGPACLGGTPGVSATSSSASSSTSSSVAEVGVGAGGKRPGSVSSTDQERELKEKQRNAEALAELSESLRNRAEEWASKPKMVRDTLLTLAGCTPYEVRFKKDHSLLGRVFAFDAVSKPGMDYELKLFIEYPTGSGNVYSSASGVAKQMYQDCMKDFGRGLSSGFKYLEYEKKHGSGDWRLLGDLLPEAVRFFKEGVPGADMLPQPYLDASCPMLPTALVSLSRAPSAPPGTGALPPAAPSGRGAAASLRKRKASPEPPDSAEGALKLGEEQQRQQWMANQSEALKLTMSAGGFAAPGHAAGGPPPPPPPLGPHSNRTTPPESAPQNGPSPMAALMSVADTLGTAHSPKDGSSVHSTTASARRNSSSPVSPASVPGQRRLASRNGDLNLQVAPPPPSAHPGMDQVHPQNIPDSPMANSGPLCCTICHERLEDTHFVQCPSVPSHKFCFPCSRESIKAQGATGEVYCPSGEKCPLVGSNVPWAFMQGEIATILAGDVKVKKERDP
inactive: [1] 0.283 | filanesib -0.025 | zotarolimus 0.029 | idasanutlin 0.033 | alisertib 0.058 | [2] 0.015 | gefitinib -0.016 | [3] -0.027 | lapatinib -0.015 | pictilisib 0.071 | [4] -0.034 | crizotinib 0.133 | [5] 0.249 | [6] -0.005 | duvelisib 0.106 | gandotinib -0.041 | tozasertib 0.034 | [7] 0.066 | doramapimod -0.061 | ispinesib -0.083

IK (UniProt Q13123)
inactive: [1] 0.056 | filanesib 0.156 | zotarolimus 0.007 | idasanutlin 0.102 | alisertib -0.044 | [2] 0.07 | gefitinib 0.027 | [3] -0.096 | lapatinib -0.008 | pictilisib -0.035 | [4] -0.041 | crizotinib 0.021 | [5] -0.037 | [6] 0.186 | duvelisib 0.034 | gandotinib 0.022 | tozasertib 0.05 | [7] -0.007 | doramapimod 0.016 | ispinesib 0.065

MICOS13 (UniProt Q5XKP0)
UniProt Q5XKP0, sequence (Q5XKP0 whole entry, looked up): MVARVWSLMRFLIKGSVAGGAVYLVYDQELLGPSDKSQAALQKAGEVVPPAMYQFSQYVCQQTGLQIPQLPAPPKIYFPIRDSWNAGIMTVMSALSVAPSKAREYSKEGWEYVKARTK
inactive: [1] 0 | filanesib -0.095 | zotarolimus -0.048 | idasanutlin -0.144 | alisertib -0.014 | [2] -0.082 | gefitinib -0.032 | [3] 0.079 | lapatinib -0.063 | pictilisib -0.001 | [4] 0.049 | crizotinib -0.164 | [5] 0.156 | [6] -0.08 | duvelisib 0.031 | gandotinib -0.216 | tozasertib -0.047 | [7] -0.055 | doramapimod -0.027
active: ispinesib -0.257
